KB-V1 MDR tox: KB-V1 MDR subline cytotoxicity. AID 1347076. 400,000 tested, 3.4% active. KB-V1 MDR cells viability, CellTiter-Glo, 72 h. Potency, µM (highest dose often 46.1 µM), hits mostly cytotoxic; note: nearly all actives have a fitted effect of over 60% in size
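Cells of the MDR subline KB-V1 are plated, dosed with compound at multiple concentrations, and incubated 72 h at 37 degrees C; CellTiter-Glo is then added and luminescence read after 10 min.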
HT1080-NT tox: kills 2HG-producing HT-1080-NT fibrosarcoma cells. HT-1080-NT fibrosarcoma viability, CellTiter-Glo ATP luminescence, 48 h. 360,000 tested, 1.6% active. Potency, µM (top dose mostly 46.1 µM), for inactives: top-dose activity, negative = less viability, usual class: cytotoxic;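 note: NT is the 2HG producing partner of a matched IDH1 knockdown line; 0% = DMSO-treated cells and -100% = media-only wells without cells; nearly all actives have a fitted effect of over 55% in size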
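Fibrosarcoma NT cells, 750 per well in 5% FBS RPMI, were exposed to compound for 48 hours. Viability: CellTiter-Glo luminescence.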
KB-3-1 tox: kills parental KB-3-1 adenocarcinoma cells; KB-3-1 viability, CellTiter-Glo ATP luminescence, 72 h; Potency, µM (top dose mostly 46.1 µM), hits mostly cytotoxic; 400,000 tested, 1.4% active; note: nearly all actives have a fitted effect of over 60% in size
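Cytotoxicity in the drug-sensitive parental line KB-3-1 was scored as loss of CellTiter-Glo luminescence following 72 h incubation with compound. Values come from curve fitting of normalized concentration-response data.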
HT1080 IDH1KD tx: HT-1080 IDH1 knockdown cell toxicity (counter line); Potency, µM (titrated, usually from 46.1 µM), for inactives: at the top dose activity, negative = toxicity, usual class: cytotoxic; 360,000 tested, 2% active; HT-1080 IDH1 knockdown viability, ATP luminescence, 48 h;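 note: 0% = DMSO wells and -100% = cell-free medium wells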
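In this qHTS, HT-1080 cells depleted of IDH1 are exposed for 48 h at 37 °C to compound titrations. Toxicity is scored from CellTiter-Glo luminescence, with DMSO as full viability and medium alone as none.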
TDP1 cell noCPT: qHTS for Inhibitors of human tyrosyl-DNA phosphodiesterase 1 (TDP1): qHTS in cells in absence of CPT. Potency, µM (top dose mostly 46.2 µM), without a hit: at the highest dose activity change, negative = growth inhibition, hits mostly inhibitors. 420,000 tested, 15% active. DT40 Tdp1-/- hTDP1 cells, no CPT, ATP luminescence, 48 h; note: nearly all actives have a fitted effect of over 55% in size
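Compound effects on proliferation are scored in DT40 Tdp1-/-;hTDP1 cells in the absence of CPT. ATP levels (CellTiter-Glo luminescence) are recorded after a ≥48 hr, 37 °C incubation.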
DT40 TDP1 CPT: growth inhibition of DT40 Tdp1-/-;hTDP1 cells with camptothecin (screen for TDP1 inhibitors); chicken DT40 Tdp1-/-;hTDP1 cells + 20 nM CPT, ATP luminescence, 48 h; 420,000 tested, 12% active; AID 686979; Potency, µM (series often up to 46.2 µM), for the others: at the top dose activity change, negative = growth inhibition, usual class: inhibitors; note: nearly all actives have a fitted effect of over 55% in size
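Chicken DT40 Tdp1-/- cells complemented with human TDP1, 400 cells/well, exposed to compounds plus 20 nM camptothecin for at least 48 h at 37 C; viability read as ATP content by CellTiter-Glo luminescence.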
An asterisk follows results filed as active; i = inactive; ? = inconclusive; . = no result given; [ ] = dose if it differs, or a comment. Rows were chosen to be rich in hits. Some 19% of all compounds tested hit in one or more screens of this group. Calls come from the whole dose curve; as a rule, active = well fitted curve in the direction sought with a large enough effect; inconclusive = small, poorly fitted or top-dose-only effect, or another doubt; inactive = no such curve, though single readings can be large; an effect the other way counts as inactive or inconclusive. Unless noted, % is set by controls: 0 for no effect and ±100 for the full control effect; potency is the fitted concentration of half-maximal effect.

SMILES	KB-V1 MDR tox	HT1080-NT tox	KB-3-1 tox	HT1080 IDH1KD tx	TDP1 cell noCPT	DT40 TDP1 CPT
Cc1cc(C)c2c(=O)cc(C(=O)Nc3ccc(S(=O)(=O)Nc4onc(C)c4C)cc3)oc2c1	.	.	.	.	-15%	-10%
Cc1cc(-c2nnc(SCC(=O)c3ccc(F)cc3)o2)no1	i	-15%	i	2%	-4%	12%
CCCN1CCC(=O)N([C@H](CN=[N+]=[N-])Cc2ccccc2)CC1	i	-2%	i	-2%	?	-20%
O=C1Nc2ccccc2C(=O)N(C2CCCC2)C1C(=O)NC1CC1 (stereo unspecified)	i	17%	i	16%	6%	-5%
C=CCNC(=O)/C(C#N)=C/c1c(N(Cc2ccccc2)Cc2ccccc2)nc2ccccn2c1=O	18µM*	-5%	i	-29%	?	?
COc1ccc(NC(=O)CSc2nc3c(c(=O)n2-c2ccccc2OC)SCC3)cc1	i	12%	i	-4%	?	8%
Cc1cccc(-n2ncc3c2CCCC3NC(=O)C2CCOCC2)c1C (stereo unspecified)	?	?	?	-9%	15µM*	?
CCN(CC)S(=O)(=O)c1cc(NS(=O)(=O)c2ccccc2)ccc1C	i	0%	i	-1%	-28%	16µM*
c1ccc(-c2csc(N3CCOCC3)n2)cc1	i	25%	i	-1%	-7%	-22%
CCc1nc2ccc(C(=O)NCCCn3ccnc3)cn2c1N(C)Cc1cccs1	i	4%	i	13%	?	?
CC1CCCCN1c1nnc(NC(=O)Nc2ccccc2F)s1 (stereo unspecified)	i	.	i	.	21µM*	?
Cc1cc(C)nc(NC2=NCCN2C(=O)NC2CCCCC2)n1	i	7%	i	6%	16µM*	?
CC(C)(C)C(=O)N1CCN(CCN2C(=O)c3cccc4cccc(c34)C2=O)CC1	i	14%	i	16%	-28%	-23%
O=C(NCc1ccccn1)c1cccc(S(=O)(=O)N2CCc3ccccc32)c1	.	0%	.	-7%	?	?
CC(C)CC(=O)Nc1ccccc1N1CCN(c2ccc(F)cc2)CC1	?	-1%	i	-8%	?	18µM*
O=C(Nc1ccc(Cl)c(Cl)c1)N(Cc1c[nH]c2ccccc12)C1CCCCC1	i	.	i	.	9.2µM*	5.8µM*
O=C(CSc1ncccc1-c1nc2ccccc2[nH]1)N1CCCCC1	5.2µM*	4%	i	4%	?	?
COc1ccc(OCC(=O)Nc2ccc(N3CCN(C(=O)c4ccccc4C)CC3)cc2)cc1	i	-5%	i	0%	?	26µM*
COc1ccc(-c2nn(-c3ccccc3)cc2/C=N/NC(=S)NC(C)C)cc1OC	?	3%	i	-7%	18µM*	23µM*
CC(C)CC(=O)Nc1ccccc1N1CCCC1	i	5%	i	0%	0%	-18%
CCOC(=O)[C@]12CCCC=C1N(Cc1ccccc1)C(=O)[C@H](CC(=O)NCc1ccc(OC)c(OC)c1)C2	i	0%	i	-16%	?	?
O=C(c1ccccc1)N(c1ccccc1)c1ccccc1O	?	7%	?	-2%	16µM*	15µM*
Cc1cc(C2=NNC(=NC3CC3)SC2)c(C)n1Cc1ccco1	5.2µM*	7.3µM*	3.3µM*	7.3µM*	8.2µM*	16µM*
Cc1ccc(-c2nc3c(Cl)cc(C(F)(F)F)cn3c2Cc2ccsc2)cc1	i	-1%	?	-2%	?	?
COc1cccc(CNC(=O)c2ccc3c(c2)sc2nc(-c4ccccc4)cn23)c1OC	.	.	.	.	5.8µM*	9.2µM*
SMILES	KB-V1 MDR tox	HT1080-NT tox	KB-3-1 tox	HT1080 IDH1KD tx	TDP1 cell noCPT	DT40 TDP1 CPT
CCc1nc(N(CC)CC)c2oc3ccccc3c2n1	i	-21%	i	-15%	-24%	-28%
Cc1cccc(Nc2nc(-c3ccncc3)cs2)c1	?	-25%	i	?	?	?
CC(C)(C)OC(=O)N1CCC(c2c(C(=O)NC3CCN(Cc4ccccc4)CC3)cnn2-c2cccc(F)c2)CC1	i	.	i	.	9.2µM*	12µM*
CC(C)CCNC(=O)c1ccc2c(c1)NC(=O)C(CS(=O)(=O)Cc1cccc(Br)c1)N2 (stereo unspecified)	i	.	i	.	?	-27%
CN(C)c1ccc(/C=C2/CCCc3c2nc2ccccc2c3C(=O)O)cc1	i	.	i	.	-20%	-2%
COCCN1C(=O)c2oc3ccc(C)cc3c(=O)c2C12C(=O)N(C)c1ccccc12 (stereo unspecified)	i	.	i	.	-2%	6%
NC(=O)COc1ccccc1	i	1%	i	4%	-4%	2%
COc1ccc(S(=O)(=O)NCCc2sc(C)nc2C)cc1F	16µM*	.	?	.	.	.
COCCNC(=S)N1CCN(c2nc(-c3ccccc3)cs2)CC1	i	?	i	-6%	18µM*	?
COc1ccc(OCC(=O)Nc2ccc(N3CCN(C(=O)c4ccccc4)CC3)c(Cl)c2)cc1	?	-14%	i	-9%	12µM*	?
CCCCN(CC)C(=O)CSc1nc2n[nH]c(C)c2c(=N)n1-c1cccc(Cl)c1	.	.	.	.	10µM*	12µM*
O=C(CCc1nnc2n(Cc3ccc(Cl)cc3)c(=O)c3ccccc3n12)N1CCN(c2ccccn2)CC1	i	17%	i	0%	21µM*	21µM*
C=C[C@H](CC(C)C)N(Cc1ccccc1)S(=O)(=O)N(Cc1ccccc1)[C@H](C=C)CC(C)C	i	.	i	.	?	?
Cc1noc(C)c1C(=O)Nc1nc(C23CC4CC(CC(C4)C2)C3)cs1	i	2%[9.24 µM]	i	-5%	18µM*	?
Cc1cc(C)n(-c2nc(C)c(C)c(=O)n2CC(=O)Nc2ccc(OC(F)(F)F)cc2)n1	.	.	.	.	18µM*	15µM*
Cc1nc(NC(=O)c2ccccc2)sc1-c1cc(C(=O)N2CCOCC2)nn1Cc1ccccc1	i	-12%	i	2%	-18%	21µM*
O=C(COc1ccc(Cl)cc1)NNC(=S)NCc1ccccc1	?	-10%	i	-17%	?	?
CNC(=O)C1CN(C(=O)c2nn(Cc3ccccc3)c(=O)c3ccccc23)c2ccccc2O1 (stereo unspecified)	i	1%	?	-1%	?	?
CC(C)Cc1nnc(NC(=O)C23CC4CC(CC(C4)C2)C3)s1	i	0%	i	1%	18µM*	?
